Autofluor counter: flagged as autofluorescent in microsphere protease counterscreen. compound autofluorescence counterscreen, microsphere flow cytometry; hits give high values. 360,000 compounds, 3.1% hits. fluorescence intensity (test concentration not listed); in the data active = fluorescence intensity above about 16000; inconclusive = no clear call, values can overlap the other calls
MazEF act: increases E. coli MazEF RNase cleavage of RNA; P0AE70; FAM/BHQ RNA-DNA oligo cleavage fluorescence, 5 h; activation, % at 20 µM; 350,000 compounds, 0.32% hits; AID 504720; in the data active = activation above about 50%
BoNT-F LC inh: inhibitors of Botulinum neurotoxin F light chain protease | 360,000 compounds, 0.22% hits | inhibition, % at 10 µM | Multiplex microsphere protease cleavage assay, flow cytometry; in the data active = inhibition above about 35%, passing the limit was not always enough; inconclusive = no clear call, values can overlap the other calls; also: plate controls were buffer without enzyme for full effect and enzyme alone for no effect
BoNT-A LC inh2: blocks Botulinum neurotoxin A light chain protease. 360,000 compounds, 0.17% hits. inhibition, % at 10 µM. AID 588499. multiplex microsphere protease substrate cleavage, flow cytometry; also: plate controls were buffer without enzyme for full effect and enzyme alone for no effect
Anthrax LF inh2: blocks Bacillus anthracis lethal factor protease. inhibition, % at 10 µM. 360,000 compounds, 0.12% hits. multiplex microsphere protease cleavage assay, LF. P15917; also: plate controls were buffer without enzyme for full effect and enzyme alone for no effect
* = called active by the depositor; ? = inconclusive; nt = no result shown. Only some compounds are listed: those with a hit (about 3.7% of all), similar ones and a draw of the others. Rule as the data show it, unless noted: active = inhibition above about 30%; inconclusive = no clear call, values can overlap the other calls; inactive = below that.

SMILES	Autofluor counter	MazEF act	BoNT-F LC inh	BoNT-A LC inh2	Anthrax LF inh2
CCNC(=S)N/N=C/c1ccc(OCC(=O)Nc2ccc(C)cc2)cc1	20930*	-8	-5	-1	-4
CNS(=O)(=O)c1cn(CC(=O)NCc2ccc(OC)cc2)cc1S(=O)(=O)NC	3912	11	-5	-1	2
Cc1ccc(NC(=O)c2ccc(C)cc2)cc1	4318	6	-9	0	-4
O=C(C1CCN(S(=O)(=O)c2cc(Cl)ccc2Cl)CC1)N1CCCC1	5533	-20	-5	0	-1
CCSc1ccccc1C(=O)N1CCCC1	23440*	6	-6	-2	-1
CC(C)(C)OC(=O)N1Cc2ccccc2C[C@H]1C(=O)NCC(=O)NC1CCCCC1	5353	4	0	0	0
Cc1nn(Cc2cccc(F)c2)c(C)c1NC(=O)c1ccc(COc2ccccc2Cl)cc1	15956	-14	2	0	-8
Cc1ccc(CSc2nc3sc(C)c(C)c3c(=O)n2Cc2ccco2)cc1	9563	8	3	1	-9
O=C1CCCC(O)=C1N=Nc1c(Cl)cc(C(F)(F)F)cc1Cl	2889	10	?	4	83*
Cc1ccc2c(c1)N(CCC(=O)NCc1ccco1)C(=O)CO2	22695*	5	-5	-2	-1
Clc1ccc(Cn2ccc(-c3ccc4c(c3)OCO4)n2)cc1Cl	23441*	2	-2	0	-1
CCNC(=S)NNC(=O)c1cc(-c2cccc(OCC)c2)nc2ccccc12	11129	-5	-10	-1	-4
CCCCN(CCCC)CCNC(=O)CNC(=O)c1cccs1	21124*	-15	3	4	-10
O=c1cc(N2CCc3ccccc3C2)[nH]c(=O)n1-c1ccccc1Cl	6143	6	0	0	-5
CCOC(=O)C1CCN(C(=O)COC(=O)c2ccccc2C(=O)c2ccc(Cl)cc2)CC1	5486	2	0	1	-2
CC(C)CCn1c2ccccc2c2cc(CC(N)=O)ccc21	6245	-22	-4	1	-3
O=C(NNC(=O)c1ccccc1Br)c1ccc(SCC2CCCO2)c([N+](=O)[O-])c1 (stereo not given)	21390*	8	6	4	-1
Cn1c(=O)[nH]c(=O)c2c1nc(N1CCN(Cc3ccccc3)CC1)n2CCSc1ncccn1	4502	6	-3	0	-7
O=C(Nc1nccs1)Oc1ccccc1	20333*	1	2	?	-7
Cc1ccc(NC(=O)NC2CCN(S(=O)(=O)c3ccc(F)cc3)CC2)cc1	7680	-3	-4	1	-5
c1ccc(COc2cccc(CN3CCCCC3)c2)cc1	3051	8	-10	-1	-4
CCNS(=O)(=O)c1ccc2c(c1)n(C)c(=O)n2C	22262*	7	2	4	1
Cc1cccc(C)c1N(CC(O)Cn1c2ccccc2c2ccccc21)S(C)(=O)=O (stereo not given)	21877*	-2	1	2	0
COc1ccccc1CNC(=O)c1ccc(CS(=O)(=O)c2ccccc2OC)o1	22833*	2	-4	-2	-3
COc1cnn(C(C)(C)C)c(=O)c1Cl	19156*	-3	6	?	-7
SMILES	Autofluor counter	MazEF act	BoNT-F LC inh	BoNT-A LC inh2	Anthrax LF inh2
CCOC(=O)C1(C)CCN1C(=O)c1cccc(C#N)c1 (stereo not given)	4022	nt	2	0	-3
O=C1Nc2ccccc2/C1=C\c1cccn1-c1ccc(OC(F)(F)F)cc1	24253*	-1	-6	-2	-5
O=C(Nc1cccc(Cl)c1)c1ccc(NCC2CCCO2)c([N+](=O)[O-])c1 (stereo not given)	2085	67*	-7	0	-4
Cc1cccc(NC(=O)c2cccc3c2C(=O)c2ccccc2-3)c1	23188*	2	0	0	0
CCOC(=O)C1=CCN(S(=O)(=O)c2ccc(C)cc2)[C@H]1c1ccccc1Cl	5680	nt	-2	-1	-3
O=C(Nc1ccccc1)c1cc(-n2cnnc2)ccc1Cl	9299	1	-21	-3	-6
CC1(C(=O)NS(=O)(=O)c2cccc(Cl)c2)CCN1C(=O)C1(c2ccc(Cl)cc2)CC1 (stereo not given)	3643	nt	0	0	1
CCN(CC)c1ccc(C=Nc2cc(C)cc(C)c2)c(O)c1	3216	-2	13	50*	24
O=C(c1ccc(NS(=O)(=O)c2cccs2)cc1)N1CCOCC1	5769	-2	9	0	5
C/C(=N\NC(=O)c1ccccc1O)c1c(O)cc(C)oc1=O	17536*	-15	17	11	3
Cc1ccccc1NC(=O)CSc1nc(N2CCCCC2)nc(N2CCCCC2)n1	22832*	-6	-4	?	-3
CCOC(=O)c1ccc(NC(=O)COC)cc1	9164	2	8	1	-1
N=c1n(-c2ccccc2)c(O)cc(=O)n1-c1ccccc1	22975*	2	-7	-3	0
CC1CCCCC1NC(=O)c1ccc(N2CCCC2=O)cc1 (stereo not given)	22649*	0	1	?	0
CC1(C)CC(NS(=O)(=O)c2ccc3ccccc3c2)CC(C)(C)N1	5110	-5	-6	-2	-3
COc1ccccc1C(=O)NCCCn1cc(Br)c(C)n1	18046*	5	-3	?	3
COc1ccccc1OCC(=O)O	3355	-3	-19	-1	-4
CCCCCCc1cc2cc(-c3nnc(-c4ccccc4O)o3)c(=O)oc2cc1O	8438	-113	11	3	3
O=C(Cc1cccs1)N1CCC2(CC1)OCCO2	20223*	-5	-1	-2	0
COc1ccc(NS(=O)(=O)c2cccc(C(=O)NN=C(C)c3ccco3)c2)cc1	?	-1	9	4	-2
CCOC(=O)c1ccc(N2N=C(C)/C(=C/C=C/c3ccco3)C2=O)cc1	22790*	0	-6	?	-5
COc1ccc(/C(C)=C2/SC(=S)N(CCC(=O)O)C2=O)cc1	19144*	-7	2	?	1
O=S(=O)(NC1=NCCCCC1)c1cc(F)ccc1F	4155	3	7	1	1
c1coc(CN(Cc2ccco2)c2ncnc3c2oc2ccccc23)c1	19845*	-3	-1	1	-3
Cc1cccc(NC(=O)C23CCC(C)(C(=O)O2)C3(C)C)c1 (stereo not given)	1946	1	-7	0	-2
Cc1cc(C)n(C(=O)c2ccc(Cn3nc(C)c(Br)c3C)o2)n1	23364*	-17	-4	0	-2
Cc1cc(=O)[nH]c(SCCCOc2ccc3c(c2)CCC3)n1	23738*	-2	-1	0	3
CCCCN(c1ccccc1)S(=O)(=O)c1ccc2c(c1)CCN2C(=O)CCC(=O)O	22207*	-2	1	2	-6
